Reference: PubChem BioAssay (NCATS)
“And” between values parts separate entries of the source, which are not always exact repeats. Equal values may be shown once. Values without a mark were called inactive. The source made the active and inactive calls. How the calls were made is not given here.

Experiments:
[1] = target: Nuclear receptor subfamily 1 group I member 2 (Rattus norvegicus) (UniProt Q9R1A7); assay: qHTS assay for small molecule activators of the rat pregnane X receptor (rPXR) signaling pathway (AID 651751); settings: rPXR reporter cells, luciferase (One-Glo), 24 h
[2] = qHTS assay for small molecule activators of the human pregnane X receptor (PXR) signaling pathway (AID 720659); settings: DPX-2 HepG2 CYP3A4-luciferase, 24 h; series mostly up to 92.3 µM
Further: 0% is about no effect.

Sequence of Nuclear receptor subfamily 1 group I member 2 (Rattus norvegicus) (Q9R1A7 whole entry, looked up): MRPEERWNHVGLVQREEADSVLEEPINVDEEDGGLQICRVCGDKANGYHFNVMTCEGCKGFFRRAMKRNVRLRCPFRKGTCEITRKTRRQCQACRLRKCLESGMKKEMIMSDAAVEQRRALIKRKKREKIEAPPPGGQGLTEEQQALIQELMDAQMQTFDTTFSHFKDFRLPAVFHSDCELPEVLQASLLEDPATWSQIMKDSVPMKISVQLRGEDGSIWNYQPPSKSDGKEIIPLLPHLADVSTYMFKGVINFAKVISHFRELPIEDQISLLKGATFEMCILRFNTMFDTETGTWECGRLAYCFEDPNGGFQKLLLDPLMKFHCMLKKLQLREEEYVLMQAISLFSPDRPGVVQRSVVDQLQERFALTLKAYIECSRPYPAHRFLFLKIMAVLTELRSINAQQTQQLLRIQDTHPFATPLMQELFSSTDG

SMILES	max response [1]	outcome [2]
CN(Cc1cnc2nc(N)nc(N)c2n1)c1ccc(C(=O)N[C@@H](CCC(=O)O)C(=O)O)cc1	-4.55%	inactive
Cn1c(=O)c2c(ncn2C)n(C)c1=O	0.943% and 1.54%	inactive
O=C(Nc1ccc([N+](=O)[O-])cc1Cl)c1cc(Cl)ccc1O	-12.4%	inactive
Nc1c2c(nc3ccccc13)CCCC2	4.58%	inactive
NS(=O)(=O)c1cc2c(cc1Cl)NCNS2(=O)=O	-0.0581% and 1.2%	inactive
CCC1(c2ccccc2)C(=O)NCNC1=O		inactive
O=c1c(-c2ccc(O)cc2)coc2cc(O)cc(O)c12	-0.208% and 4.35%	
Cn1c(=O)c2[nH]cnc2n(C)c1=O	5.46%	inactive
Cc1cn([C@H]2C=C[C@@H](CO)O2)c(=O)[nH]c1=O	0.921% and -1.01% and -5.21%	inactive
COc1ccc2[nH]cc(CCNC(C)=O)c2c1	3.19% and 0.0273% and 3.25%	inactive
CC(C)Cc1ccc(C(C)C(=O)O)cc1 (configuration not stated)		inactive
CC#C[C@]1(O)CC[C@H]2[C@@H]3CCC4=CC(=O)CCC4=C3[C@@H](c3ccc(N(C)C)cc3)C[C@@]21C		inactive
O=c1[nH]cc(F)c(=O)[nH]1		inactive
CCOC(=O)C(C)(C)Oc1ccc(Cl)cc1	2.24%	inactive
CC(C)NCC(O)c1ccc(O)c(O)c1 (configuration not stated)	-3.83% and 3.86%	
N[C@@H](Cc1c[nH]c2ccc(O)cc12)C(=O)O	2.83%	inactive
C[C@](N)(Cc1ccc(O)c(O)c1)C(=O)O	-1.2%	inactive
CN(C)CCOC(c1ccccc1)c1ccccc1	2.67%	
Cn1cnc2c1c(=O)[nH]c(=O)n2C	2.94%	
Cc1cn([C@H]2C[C@H](N=[N+]=[N-])[C@@H](CO)O2)c(=O)[nH]c1=O	-4.33% and 1.62%	
COc1ccc2c(c1)c(CC(=O)O)c(C)n2C(=O)c1ccc(Cl)cc1	-2.59% and -3.57%	inactive
Nc1ccn([C@H]2CC[C@@H](CO)O2)c(=O)n1	4.04% and 0.741%	inactive
CC(C)(Oc1ccc(C2CC2(Cl)Cl)cc1)C(=O)O (configuration not stated)	27.5%	inactive
